The full list was thinned out, with hits kept by preference.
GluA2 TARP mod – GluA2-stargazin AMPA receptor complex modulation. O88602+P19491. HEK293 GluA2+stargazin, membrane potential dye (FDSS), glutamate EC50; hits were called plate by plate, in both directions. calls only at 30 µM. actives 3.5% (n = 40,000). AID 1259245;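 active means any of four per-well response measures lying three or more SD from its plate-wide compound average, in either direction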
GIRK2 activator – GIRK2 channel activators by thallium flux; 34,000 tested, under 10 active; HEK293 GIRK2/NPY4 cells, thallium flux fluorescence; P48051; activation (% efficacy), % for hits at 75 µM;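 active means primary screen hit, no activity in plain HEK293 cells, and in GIRK2-only cells above 5% efficacy rising with concentration; inactive means the rest, including fluorescent compounds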;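 further: efficacy is normalized control-subtracted fluorescence 15 s after thallium addition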
Target sequence (P48051 whole entry, looked up): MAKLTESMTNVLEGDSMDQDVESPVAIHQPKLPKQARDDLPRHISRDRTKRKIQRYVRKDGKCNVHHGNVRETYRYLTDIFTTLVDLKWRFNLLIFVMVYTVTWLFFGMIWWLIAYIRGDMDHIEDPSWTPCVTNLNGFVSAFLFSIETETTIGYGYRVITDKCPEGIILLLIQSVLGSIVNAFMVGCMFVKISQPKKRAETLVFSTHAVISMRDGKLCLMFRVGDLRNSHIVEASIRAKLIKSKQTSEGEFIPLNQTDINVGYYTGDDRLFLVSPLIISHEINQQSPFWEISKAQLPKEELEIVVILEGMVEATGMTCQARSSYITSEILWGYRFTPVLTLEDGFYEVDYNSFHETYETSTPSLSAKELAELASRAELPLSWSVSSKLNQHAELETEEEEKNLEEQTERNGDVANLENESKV
Numbers without * were called inactive; i = inactive; nt = not tested or not shown; + = active, no number; [ ] = dose if it differs, or a comment.

SMILES	GluA2 TARP mod	GIRK2 activator
O=C(Nc1nccs1)C1(c2cc(-c3ccco3)on2)CC1	nt	i
Cc1cc2nc(NC(=O)c3ccc(S(=O)(=O)C(C)C)cc3)sc2cc1C	i	i
COc1ccc(-c2nnc(NC(=O)CCc3ccccc3)o2)cc1OC	i	i
COc1ccc(-c2nnc(NC(=O)Cc3ccc(C)cc3)o2)c(OC)c1	i	i
Cc1noc(C)c1S(=O)(=O)N1CCC2(CC1)OCCN2S(=O)(=O)c1ccc(Cl)cc1	nt	i
Cc1ccc(C(CNC(=O)COc2ccc3ccccc3c2)N(C)C)cc1 (stereo unspecified)	+	i
COc1ccc(-c2ccc(C#N)c(SCc3ccc(C#N)cc3)n2)cc1	i	i
O=C(NCCN1CCOC(c2ccccc2)C1)C(=O)Nc1ccc(C(F)(F)F)cc1 (stereo unspecified)	nt	i
Cc1nn(C2CCS(=O)(=O)C2)c(C)c1CC(=O)Nc1ccc(F)c(Cl)c1 (stereo unspecified)	i	i
CN1CCOc2ccc(NS(=O)(=O)c3ccccc3)cc2C1=O	+	nt
COc1ccccc1NC(=O)N1CCN(c2ccc3nnc(-c4ccco4)n3n2)CC1	i	i
COc1cccc(-c2cn(CC(=O)NCc3ccc(C)c(C)c3)nc2N2CCOCC2)c1	nt	i
O=C(CCCS(=O)(=O)c1ccccc1)Nc1nc(-c2cc(Cl)sc2Cl)cs1	i	i
O=C(CSCc1ccccc1)NC1CCCC(O)C1 (stereo unspecified)	i	i
CC(=O)c1ccc(NC(=O)Cn2c(=O)n(Cc3ccccc3)c(=O)c3nscc32)cc1	+	i
COc1cc(/C=C2\SC(=S)N(c3ccc(C(=O)O)c(O)c3)C2=O)ccc1O	+	nt
COc1ccc(-c2cc(CC(=O)N3CCc4ccccc4C3)no2)cc1OC	i	i
Cn1c(=O)c2c(SCC(=O)NCCc3ccccc3)ccnc2n(C)c1=O	i	i
Cc1ccc(Nc2cc(C)nc(Nc3ccc(NC(=O)c4ccc5c(c4)OCO5)cc3)n2)cc1	i	nt
O=C(Nc1ccc2c(c1)N(C(=O)C1CC1)CC2)c1cc(Br)ccc1Cl	i	i
Cc1ccc(-n2nc3c(c2-n2cccc2)CN(C(=O)c2cnccn2)C3)cc1C	i	100%*[37.5 µM]
CSc1ccc(-c2noc(CSc3nc4ccccc4c(=O)n3Cc3ccco3)n2)cc1	i	nt
Cc1nn(C2CCS(=O)(=O)C2)c2nc(-c3ccco3)cc(C(=O)NCc3ccc(Cl)cc3)c12 (stereo unspecified)	i	i
O=C(Nc1ccc2c(c1)OCO2)N1CCN(CCn2cccn2)CC1	i	i
COCCNC(=O)Cc1ccc(NS(=O)(=O)c2ccc(NC(C)=O)cc2C)cc1	i	i
SMILES	GluA2 TARP mod	GIRK2 activator
COc1ccc(OCC(O)Cn2c(N3CCN(C)CC3)nc3c2c(=O)n(C)c(=O)n3C)cc1 (stereo unspecified)	+	nt
COc1cccc(C(CNC(=O)Nc2ccccc2)N2CCOCC2)c1 (stereo unspecified)	i	i
CCCCc1ccc(-n2c(C)c(C)n3c4c(=O)n(CCN5CCOCC5)c(=O)n(C)c4nc23)cc1	i	nt
Cc1cc(C)c(S(=O)(=O)n2nc(C)c(C)c2C)c(C)c1	+	nt
CC(=O)Nc1ccc2c(c1)CC(=O)N2C	i	nt
CCOC(=O)c1ccccc1NC(=O)CN1CCCN(Cc2ccccc2Cl)S1(=O)=O	+	i
Cc1cc(N2CCCCC2)nc(N2CCN(C(=O)c3ccccc3)CC2)n1	+	nt
CCc1ccc(S(=O)(=O)NCCCn2nc(-c3ccc(OC)cc3)ccc2=O)s1	+	i
O=C1c2ccc(-n3c(=O)c4ccccc4c4ccccc4c3=O)cc2C(=O)N1c1ccccc1	i	nt
Cc1ccc(S(=O)(=O)Nc2nc(CCC(=O)Nc3cccc(Cl)c3)cs2)cc1	+	i
Cn1cccc(C(=O)N2CCC(CNC(=O)C3(c4cccs4)CCCC3)CC2)c1=O	i	i
Cc1ccnc(NC(=O)c2ccc(=O)n(Cc3cccc([N+](=O)[O-])c3)c2)c1	+	i
Cc1cc(C)c2c(n1)nn1c(NCCOCCO)cc(C)nc21	+	i
CCSc1ccccc1C(=O)NCC#CCN1CCc2ccccc2C1	i	i
CC(C)(C)c1ccc(OCC(=O)Nc2ccc(CC(=O)NCc3cccs3)cc2)cc1	i	i
COc1ccc(-n2c(C)nc3ccc(NC(=O)c4ccc(F)c(F)c4)cc3c2=O)cc1	+	nt
COc1cccc(OCCOCC(O)CN2CCN(C)CC2)c1 (stereo unspecified)	i	nt
COc1ccc(S(=O)(=O)NCc2nnnn2-c2ccc(F)cc2)cc1	+	nt
O=C(Nc1sc2c(c1C(=O)O)CCC2)c1cccc(Cl)c1	+	nt
O=C(Nc1ccc2ncsc2c1)c1ccc(S(=O)(=O)N2CCc3ccccc3C2)cc1	i	i
COc1cc(NC(=O)CSc2nccn(-c3cc(C)cc(C)c3)c2=O)cc(OC)c1	i	nt
COc1ccccc1N1CCN(S(=O)(=O)c2ccc(F)c(C(=O)Nc3ccc(Cl)cc3)c2)CC1	+	nt
CCCn1c(C2CC(=O)N(c3ccc(C)c(Cl)c3)C2)nc2ccccc21 (stereo unspecified)	i	nt
COc1cc(OC)cc(C(=O)N2CCCN(CCn3cccn3)CC2)c1	i	i
CCc1cccc2sc(N3CCN(C(=O)CS(=O)(=O)Cc4ccccc4)CC3)nc12	i	i
SMILES	GluA2 TARP mod	GIRK2 activator
COc1cccc(C(CNC(=O)C2(c3cccs3)CCCC2)N2CCOCC2)c1 (stereo unspecified)	+	i
COc1ccc(Cn2c(C)nc3c(c(=O)c4ccccc4n3C)c2=O)cc1	+	nt
COc1ccc(C)cc1S(=O)(=O)N1CC(C)CC(C)C1 (stereo unspecified)	i	nt
Cc1nccn1CC1CCN(S(=O)(=O)c2cccs2)CC1	i	i
CCCOc1cn(-c2ccc(F)cc2)nc1C(=O)NCCN1CCOCC1	i	i
COc1ccc(C(CNC(=O)C(=O)Nc2cc(Cl)ccc2C#N)N2CCOCC2)cc1 (stereo unspecified)	nt	i
COc1cc(N2CCN(C(=O)c3cnccn3)CC2)nc(C)n1	i	i
CCc1ccc(-c2cc3c(=O)n(Cc4nc(-c5cccc(C(F)(F)F)c5)no4)ccn3n2)cc1	+	i
COc1cccc(NC(=O)c2ccc(=O)n(Cc3cccc([N+](=O)[O-])c3)c2)c1	i	i
Cc1nn(-c2ccc(F)cc2)c2ncc(C(=O)NCCCn3ccnc3)c(Cl)c12	+	nt
CCOc1cc(C(=O)NCc2ccsc2)cc(OCC)c1OCC	i	i
COc1ccc(S(=O)(=O)CC(=O)Nc2ccc3c(c2)C(=O)NC3=O)cc1	i	i
CN(C(=O)c1nc(-c2cnccn2)no1)C1CCCCC1	i	i
COc1ccc2sc(N(CCN3CCOCC3)C(=O)CSc3ccc(C)cc3)nc2c1	i	i
O=S(=O)(Oc1c(Cl)cc(Cl)c2cccnc12)N1CCCCCC1	i	nt
COc1ccc(NC(=O)CN2CCN(c3nccn3-c3ccccc3F)CC2)cc1OC	i	i
Cc1cc(C)c2c(n1)sc1c(N3CCN(CCO)CC3)ncnc12	+	i
CC1CN(CC(O)COc2cccc3ccccc23)CC(C)O1 (stereo unspecified)	i	nt
O=C(Cn1nc(S(=O)(=O)c2ccccc2)ccc1=O)Nc1ccc(Cl)cc1	+	i
CC(NC(=O)CCCc1nnc2c(=O)n(-c3ccc(Cl)cc3)ccn12)c1ccccc1 (stereo unspecified)	i	nt
O=C(C1=COCCO1)N(CCN1CCOCC1)c1nc2c(F)cccc2s1	+	i
CC(C)N1CCc2c(sc(NC(=O)c3cccs3)c2-c2nc3ccccc3s2)C1	i	nt
